Assay outcomes as filed in PubChem BioAssay.
In the library only some 4.8% were active in any assay of this set; here they are far more common.
ssDAF12 agonist – activates DAF-12 receptor from parasite S. stercoralis. HEK293 ssDAF-12/GRIP1 lit1-tk-luc reporter, luminescence; % of 3 µM dafachronic acid response. activation, % at 6.8 µM. actives 1% (n = 370,000);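 active = activation above the mean over all tested compounds plus 3 SD, cut at about 0.9% in these data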
hcDAF12 agonist – H. contortus DAF-12 activation, primary screen | HEK293 hcDAF-12 lit1-tk-luc reporter, luminescence; 0% DMSO, 100% Δ7-dafachronic acid | activation, % at 6.8 µM | actives 1.4% (n = 370,000) | AID 652067;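 active = activation above the mean of all tested compounds plus 3 SD, cut at about 5.5% in these data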
SMARCA2 activ – increases SMARCA2 function in MMTV reporter cells | AID 652017 | activation, % at 9.1 µM | actives 1% (n = 370,000) | MG213 cells, MMTV-luciferase reporter, dexamethasone, overnight; in the data active = activation above about 7.8%
DAX1 inh-1 – blocks DAX1 repression of SF-1 activated StAR promoter | inhibition, % at 6.8 µM | AID 652010 | actives 1.1% (n = 370,000) | HEK293T StAR-luciferase reporter, SF-1/DAX-1 repression relief;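 active = inhibition above the mean over all tested compounds plus 3 SD, cut at about 3.6% in these data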;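 also: higher inhibition means more luminescence from relief of DAX-1 repression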
DAX1 inh-2 – inhibits human nuclear receptor DAX1. inhibition, % at 6.75 µM. HEK293 Gal4-DAX1 luciferase reporter, luminescence. actives 0.99% (n = 340,000). P51843;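 active = inhibition above the mean over all tested compounds plus 3 SD, cut at about 4.2% in these data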;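 also: inhibition shows as a rise in luminescence from relieved DAX1 repression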
hgDAF12 agonist – agonists of H. glycines DAF-12 nuclear receptor | AID 687014 | HEK293 GAL4-hgDAF12 UAS-luciferase reporter, agonist luminescence; normalized to butyrate control | actives 1.8% (n = 370,000) | activation, % at 6.8 µM;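 active = activation above a cutoff set at the mean of all screened compounds plus 3 SD, cut at about 10% in these data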
DAX1 inh confirm – NR0B1 (human) inhibition, confirmation; shares compounds with DAX1 inh-1; HEK293T StAR-promoter luciferase reporter, SF-1/DAX-1 repression; inhibition, % at 6.8 µM; actives 87% (n = 2,400); AID 652134;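 active = inhibition above the average of every tested compound plus 3 SD, cut at about 3.8% in these data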;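 also: active compounds raise luminescence by relieving repression of the StAR reporter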
Target sequence (P51843 whole entry, looked up): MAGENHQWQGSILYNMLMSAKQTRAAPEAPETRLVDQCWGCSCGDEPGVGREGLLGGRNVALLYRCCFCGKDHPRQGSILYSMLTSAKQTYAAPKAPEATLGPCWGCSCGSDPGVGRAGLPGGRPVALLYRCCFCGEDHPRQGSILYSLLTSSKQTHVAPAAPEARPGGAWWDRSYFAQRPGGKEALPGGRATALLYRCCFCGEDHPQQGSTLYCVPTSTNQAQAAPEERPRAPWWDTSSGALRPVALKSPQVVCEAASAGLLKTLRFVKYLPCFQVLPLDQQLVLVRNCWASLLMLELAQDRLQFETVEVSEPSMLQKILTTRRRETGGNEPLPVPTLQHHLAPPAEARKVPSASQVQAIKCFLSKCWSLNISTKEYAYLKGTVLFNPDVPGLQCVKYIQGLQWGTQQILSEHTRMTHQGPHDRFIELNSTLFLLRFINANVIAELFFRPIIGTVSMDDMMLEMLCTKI
SF1 mutant ctr – counter-screen for DAX1 inhibitors: nonselective inhibitors with SF-1 AF2 mutant; actives 78% (n = 2,400); shares compounds with DAX1 inh-1; HEK293 StAR-luciferase, luminescence; inhibition, % at 6.8 µM; AID 652136;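 active = inhibition above the mean of all tested compounds plus 3 SD, cut at about 3% in these data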
LXR ag – LXR-beta agonism as hcDAF-12 counter-screen; shares compounds with hcDAF12 agonist; AID 743027; 3,400 tested, under 10 active; activation, % at 6.8 µM; HEK293 Gal4-LXR tk-luc reporter, luminescence, 24 h; normalized: DMSO 0%, positive control 100%;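 active = mean percent activation of the reporter above a cutoff set as the average over tested compounds plus their standard deviation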
hcDAF12 conf – confirmation of H. contortus DAF-12 agonists | shares compounds with hcDAF12 agonist | HEK293 hcDAF-12 lit1-tk-luc reporter, luminescence; % of Δ7-dafachronic acid response | activation, % at 6.8 µM | actives 61% (n = 3,400) | AID 743032;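 active = mean activation across triplicate tests above the threshold derived from the earlier primary screen, cut at about 5.5% in these data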
Of the large screens only hits and unclear results are named; the others gave an inactive call (follow-up assays come after a bar, where shown).

COc1ccc(C2=Nc3ccccc3N(C(=O)Cc3cc(OC)cc(OC)c3)C2C(=O)NC(C)C)cc1 (configuration not stated)	ssDAF12 agonist 0.9, hcDAF12 agonist 6.7, DAX1 inh-1 6.0, hgDAF12 agonist 12.0 (no result: DAX1 inh-2) | DAX1 inh confirm 9.8 | SF1 mutant ctr 6.4 | LXR ag inactive | hcDAF12 conf 5.7
Cc1ccc(-n2c(=O)c3ccccc3n(CC(=O)NCc3ccco3)c2=O)cc1	none
COc1cc(/C=C2\NC(=S)NC2=O)ccc1OCc1cccc(C(=O)O)c1	none
CN(CC(=O)O/N=C(\N)c1ccc(Br)cc1)S(=O)(=O)c1ccccc1	none
COc1cccc(-c2nc(-c3cccs3)no2)c1	ssDAF12 agonist 4.0, hcDAF12 agonist 15, DAX1 inh-1 5.3, hgDAF12 agonist 26 | DAX1 inh confirm 17 | SF1 mutant ctr 11 | LXR ag inactive | hcDAF12 conf 16
CC(C)c1ccc(-n2cnn(-c3ncccc3[N+](=O)[O-])c2=O)cc1	ssDAF12 agonist 2.4, hcDAF12 agonist 22, DAX1 inh-1 6.8, hgDAF12 agonist 22 | DAX1 inh confirm 20 | SF1 mutant ctr 10 | LXR ag inactive | hcDAF12 conf 14
O=C(NCC(=O)N1CC(O)CC1C(=O)N1CC(O)CC1C(=O)OCc1ccccc1)OCc1ccccc1 (configuration not stated)	none
COc1cccc(NC(=O)N2CCCCCC2)c1	hcDAF12 agonist 7.7, DAX1 inh-1 4.6 | DAX1 inh confirm 5.7 | SF1 mutant ctr 4.0 | LXR ag inactive | hcDAF12 conf inactive
Cc1ccc2oc(C(=O)NCCC3CCCCO3)c(C)c2c1 (configuration not stated)	hcDAF12 agonist 8.5, DAX1 inh-1 10.2, hgDAF12 agonist 12.8 | DAX1 inh confirm 7.5 | SF1 mutant ctr 4.2 | LXR ag inactive | hcDAF12 conf 14.2
CCOC(=O)OCC(=O)C1(O)CCC2C3CCC4=CC(=O)CCC4(C)C3C(O)CC21C (configuration not stated)	none
O=C(c1ncn[nH]1)N1CCN(c2nc(-c3ccccc3)cs2)CC1	none
COc1ccc(C2C(=O)N(C3CCCCC3)CC(=O)N2CCc2ccccc2)cc1OC (configuration not stated)	none
Cc1cc(C)cc(N2CC(C(=O)O)CC2=O)c1 (configuration not stated)	none
C=C(C)CC(NCc1ccco1)c1ccc(OC)cc1 (configuration not stated)	none
Cc1ccccc1OCC(=O)Nc1cccc(N(C)S(C)(=O)=O)c1	none
CCn1c(S(=O)(=O)O)nc2ccccc21	none
Cc1csc(NC(=O)c2cncc(Br)c2)n1	hcDAF12 agonist 6.8, DAX1 inh-1 5.2, hgDAF12 agonist 11.5 | DAX1 inh confirm 13.0 | SF1 mutant ctr 7.8 | LXR ag inactive | hcDAF12 conf inactive
CC(C)(C(=O)N1CCC1(C)C(=O)NS(=O)(=O)c1cccc(C#N)c1)c1ccccc1 (configuration not stated)	none (no result: DAX1 inh-2)
Cc1cccc(-c2nnc(-c3cccc4ccccc34)o2)c1	ssDAF12 agonist 1.2, hcDAF12 agonist 7.0, DAX1 inh-1 5.4, DAX1 inh-2 6.4, hgDAF12 agonist 11 | DAX1 inh confirm 10.0 | SF1 mutant ctr 8.5 | LXR ag inactive | hcDAF12 conf 8.7
O=C1NC(=O)C(CC(=O)N(Cc2ccco2)C2(C(=O)NC3CCCC3)CCCCC2)N1 (configuration not stated)	none
CSc1nc(N)nc(N(C)C)n1	none
N#Cc1ccsc1NC(=O)CSc1nncs1	hcDAF12 agonist 9.4, DAX1 inh-1 8.4, hgDAF12 agonist 16 | DAX1 inh confirm 11 | SF1 mutant ctr 5.2 | LXR ag inactive | hcDAF12 conf 11
O=C(O)c1ccc(N/N=C/c2ccc(-c3ccccc3)cc2)cc1	ssDAF12 agonist 1.3, hcDAF12 agonist 7.6, DAX1 inh-1 7.7, DAX1 inh-2 5.5, hgDAF12 agonist 12.6 | DAX1 inh confirm 19.3 | SF1 mutant ctr 8.5 | LXR ag inactive | hcDAF12 conf 6.2
CC(C)Cc1cc(C(=O)Nc2ccc3c(c2)OCO3)no1	ssDAF12 agonist 1.5, hcDAF12 agonist 7.5, DAX1 inh-1 7.3, hgDAF12 agonist 13.0 | DAX1 inh confirm 13.7 | SF1 mutant ctr 7.2 | LXR ag inactive | hcDAF12 conf inactive
O=C(NCCSc1ccccc1)c1ccc(Br)cc1	hcDAF12 agonist 7.4, DAX1 inh-1 4.7, hgDAF12 agonist 13.1 | DAX1 inh confirm 15.4 | SF1 mutant ctr 7.7 | LXR ag inactive | hcDAF12 conf 5.9
O=C(OCc1nc2ccccc2s1)c1ccco1	hcDAF12 agonist 9.1, DAX1 inh-1 4.9, hgDAF12 agonist 11 | DAX1 inh confirm 7.4 | SF1 mutant ctr 4.7 | LXR ag inactive | hcDAF12 conf 8.6
Cn1c(/C=N/Nc2nc3ccccc3[nH]2)nc2ccccc21	ssDAF12 agonist 1.9, hcDAF12 agonist 16.6, DAX1 inh-1 5.5, hgDAF12 agonist 15.1 | DAX1 inh confirm inactive | SF1 mutant ctr inactive | LXR ag inactive | hcDAF12 conf 8.0
CC(C)(C)NC(=O)C(c1cc2ccccc2o1)n1c(-c2ccc(-c3ccccc3)cc2)nc2ccccc21 (configuration not stated)	ssDAF12 agonist 4.8, hcDAF12 agonist 21, DAX1 inh-1 10, hgDAF12 agonist 25 (no result: DAX1 inh-2) | DAX1 inh confirm 13 | SF1 mutant ctr 9.6 | LXR ag inactive | hcDAF12 conf 25
Cc1cccc(OCC(=O)Nc2nccs2)c1C	hcDAF12 agonist 8.6, DAX1 inh-1 12.2, hgDAF12 agonist 12.0 | DAX1 inh confirm 13.4 | SF1 mutant ctr 8.0 | LXR ag inactive | hcDAF12 conf 6.4
O=C(O)c1ccc(N=NNc2cccc([N+](=O)[O-])c2)cc1	hcDAF12 agonist 6.7, DAX1 inh-1 5.1 | DAX1 inh confirm 14 | SF1 mutant ctr 8.0 | LXR ag inactive | hcDAF12 conf inactive
CC(C)NC(=O)NC(=O)COc1ccc(Br)cc1Br	hcDAF12 agonist 7.5, DAX1 inh-1 6.3, hgDAF12 agonist 12 | DAX1 inh confirm 17 | SF1 mutant ctr 6.7 | LXR ag inactive | hcDAF12 conf 6.0
Clc1ccccc1NN=Cc1ccccn1	ssDAF12 agonist 1.0, hcDAF12 agonist 13, DAX1 inh-1 8.0, hgDAF12 agonist 19 | DAX1 inh confirm 7.6 | SF1 mutant ctr 4.7 | LXR ag inactive | hcDAF12 conf 9.6
